The panel holds about 83,000 compounds, 20% with a hit somewhere; the sample as a whole holds those more often.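 Plates (96-well) were seeded with cells, treated with compound at one concentration, and incubated for 48 hours before percent growth was determined.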 Calls of active or inactive are those of the source. Rule for the calls: active = growth percent below 10; inactive = the rest.
tested on: M14 melanoma; assay: NCI-60 one-dose screen, 48 h (100 = growth as untreated, 0 = no growth, -100 = all killed); details: 10 µM unless noted

SMILES	growth
Cc1ccc(Nc2ccc(O)c3c2C(=O)c2c(O)ccc(Nc4ccc(C)cc4)c2C3=O)cc1	102% (inactive)
CCOc1ccc2c(c1)/C(=C\C=C\C1CC(C)C3CC(OCC)CCC3N1CC)CC(C)N2CC (configuration not stated)	14.9% (inactive)
COc1ccc(C(Cn2ccnc2)Sc2ccc(Cl)c(Cl)c2)cc1 (configuration not stated)	71.6% (inactive)
Oc1ccc(Cl)cc1C(c1cc(Cl)ccc1O)C(Cl)(Cl)Cl	0.872% (active)
CCc1cccc(CC)c1N1C(=O)C=CC1=O	86.6% (inactive)
CCCC[n+]1c(/C=C\c2c(OC)cc(OC)cc2OC)ccc2ccccc21	9% (active)
Cc1nn(CCO)c(C)c1N=[N+]([O-])c1c(C)nn(CCO)c1C	-61.6% (active)
O=C1C(=O)c2cccnc2-c2ncccc21	-92.6% (active)
COC(=O)c1ccc(=O)c2nc3/c(=C/O)c(O)cc(=O)c3[nH]c12	26.8% (inactive)
COc1cc(OC)c(/C=C/c2c3ccccc3cc[n+]2C)c(OC)c1	41.7% (inactive)
CC(C)(C)CC(C)(C)c1ccc(OCCOCCSC(=N)N)cc1	-67.7% (active)
CC(=O)C1Cc2ccccc2C1=O (configuration not stated)	109% (inactive)
O=C1C=C(Cl)C(=O)c2ccccc21	107% (inactive)
CCCOC(=O)c1nc(N(CC2CCCCC2)C(=O)NC)sc1/N=C/c1ccccc1	6.82% (active)
Cc1nc([N+](=O)[O-])c(Sc2nncc(-c3ccccc3)n2)n1C	88.2% (inactive)
Cc1nnc(N/N=C/c2ccc([N+](=O)[O-])o2)[nH]c1=O	26.2% (inactive)
CC12CCC(O)CC1=CCC1C2CCC2(C)C3=NN=CC3CC12 (configuration not stated)	99.7% (inactive)

Reference: PubChem BioAssay (NCI)
